Data on seven compounds can be found in PubChem BioAssay (NCI).

Among the test systems are SK-MEL-2 melanoma; EKVX NSCLC; SN12C renal; UO-31 renal; TK-10 renal; ACHN renal; CAKI-1 renal; A498 renal; CCRF-CEM leukemia; MOLT-4 leukemia; SR leukemia; RPMI-8226 leukemia; OVCAR-8 ovarian; OVCAR-5 ovarian; OVCAR-4 ovarian; SK-OV-3 ovarian; IGROV1 ovarian; OVCAR-3 ovarian; HS 578T breast; NCI/ADR-RES ovarian.
Common to all, as to assay: NCI-60 one-dose screen, 48 h (100 = growth as untreated, 0 = no growth, -100 = all killed)
What all share (conditions): 10 µM unless noted

The panel holds about 83,000 compounds, 20% with a hit somewhere; the sample as a whole holds those more often.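 Results are percent growth after 48 hours of single-concentration exposure. 100 means growth as in untreated cells, lower positive values show inhibition; negative values down to -100 show cell death.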 Unmarked numbers belong to inactive results. Active and inactive are the calls of the source. How the source made its calls: active means growth percent below 10; inactive means the rest.

As for `Cc1ccc(C2=Nc3c(N)nc(N)nc3NC(c3cccc(Nc4ccnc5cc(C(F)(F)F)ccc45)c3)C2)cc1` (stereo not given), the growth is -8.24% (active) in the test on SK-MEL-2 melanoma; 38.1% with EKVX NSCLC; 39.2% in the test on SN12C renal; 39.6% with UO-31 renal; 66% with TK-10 renal; 39.1% in the test on ACHN renal. The growth in the test with CAKI-1 renal is 29%; in the test with A498 renal, 58.4%; with CCRF-CEM leukemia, 3.36% (active); in the test on MOLT-4 leukemia it was 1.92% (active); with SR leukemia, -8.2% (active); in the test with RPMI-8226 leukemia, -19.2% (active). Besides, the growth was 36.2% with OVCAR-8 ovarian; 105% in the test on OVCAR-5 ovarian; 58.2% with OVCAR-4 ovarian; 31.4% in the test with SK-OV-3 ovarian; 36.1% with IGROV1 ovarian; 12.6% with OVCAR-3 ovarian. For the same compound, the growth was 26.3% with HS 578T breast and 30.1% in the test on NCI/ADR-RES ovarian.

For the compound `CCOC(=O)C#Cc1c(CC(=O)OCC)nnn1[C@H]1O[C@@H](CO)[C@@H]2OC(C)(C)O[C@@H]21`, the growth in the test on SK-MEL-2 melanoma is 101%; in the test with EKVX NSCLC, 99.5%; with SN12C renal it was 87.1%; with UO-31 renal, 15.7%; with TK-10 renal, 48.8%; with ACHN renal, -49.4% (active). Moreover, the growth in the test with CAKI-1 renal is -88.4% (active); with A498 renal it was 111%; in the test with CCRF-CEM leukemia, 11.7%; with MOLT-4 leukemia, 50.1%; in the test with SR leukemia, 6.89% (active); with RPMI-8226 leukemia, 45%. Besides, the growth is 94.6% in the test with OVCAR-8 ovarian; 93.9% in the test on OVCAR-5 ovarian; 88.4% in the test with OVCAR-4 ovarian; 94.4% with SK-OV-3 ovarian; 98.3% in the test on IGROV1 ovarian; 9.91% (active) in the test with OVCAR-3 ovarian. The growth in the test with HS 578T breast was 101%; in the test on NCI/ADR-RES ovarian, 102%.

Take `COC(=O)[C@H](C)NC(=O)[C@@H]1CCCN1C(=O)CNC(=O)[C@H](C)N`: the growth is 113% in the test with SK-MEL-2 melanoma; 89.6% in the test on EKVX NSCLC; 105% in the test on SN12C renal; 91.2% with UO-31 renal; 95.5% with TK-10 renal; 108% with ACHN renal. Further, the growth in the test on CAKI-1 renal is 88.4%; in the test with A498 renal, 93.2%; in the test with CCRF-CEM leukemia, 115%; with MOLT-4 leukemia, 102%; with SR leukemia it was 114%; with RPMI-8226 leukemia, 116%. The growth in the test with OVCAR-8 ovarian was 105%; in the test with OVCAR-5 ovarian, 114%; with OVCAR-4 ovarian, 89.1%; in the test on SK-OV-3 ovarian, 102%; in the test with IGROV1 ovarian it was 109%; with OVCAR-3 ovarian it was 112%. Besides, the growth with HS 578T breast is 99.8%; with NCI/ADR-RES ovarian, 106%.

Regarding `Cc1c(-c2cnc3ccc(Cl)cc3c2C(=O)O)nnn1-c1ccc(Cl)cc1`, the growth with SK-MEL-2 melanoma was 100%; in the test with EKVX NSCLC it was 121%; in the test on SN12C renal it was 89.5%; with UO-31 renal it was 79%; in the test on TK-10 renal, 101%; in the test on ACHN renal it was 94.6%. For the same compound, the growth with CAKI-1 renal was 95.8%; in the test with A498 renal, 118%; in the test with CCRF-CEM leukemia, 94%; in the test on MOLT-4 leukemia it was 94.1%; in the test on SR leukemia, 95.9%; with RPMI-8226 leukemia, 105%. The growth in the test with OVCAR-8 ovarian was 101%; in the test on OVCAR-5 ovarian, 89.9%; in the test with OVCAR-4 ovarian, 106%; in the test on SK-OV-3 ovarian it was 90.4%; in the test on IGROV1 ovarian, 108%; in the test with OVCAR-3 ovarian, 110%. The growth with HS 578T breast was 109%; with NCI/ADR-RES ovarian, 101%.

For `Cc1ccc2c(c1)CC(O)CC1C(=O)N(CCO)CC(=O)N21` (stereo not given), the growth with SK-MEL-2 melanoma is 86.2%; with EKVX NSCLC, 104%; with SN12C renal, 100%; with UO-31 renal, 95.8%; in the test with TK-10 renal it was 88.6%; in the test with ACHN renal, 104%. For the same compound, the growth in the test on CAKI-1 renal was 92.6%; with A498 renal, 99.4%; in the test on CCRF-CEM leukemia it was 104%; in the test with MOLT-4 leukemia it was 92.2%; in the test with SR leukemia, 87.3%; in the test on RPMI-8226 leukemia, 98.8%. Moreover, the growth with OVCAR-8 ovarian was 101%; with OVCAR-5 ovarian, 101%; with OVCAR-4 ovarian it was 113%; with SK-OV-3 ovarian, 103%; in the test with IGROV1 ovarian, 112%; in the test with OVCAR-3 ovarian, 115%. The growth is 103% with HS 578T breast and 104% in the test with NCI/ADR-RES ovarian.

As for `COc1cc2c(c(OC)c1OC)CCC(c1cccc(NC(=O)c3cccc(Cl)c3)c1)O2` (stereo not given), the growth in the test with SK-MEL-2 melanoma is 95.7%; in the test on EKVX NSCLC, 85.9%; with SN12C renal, 92%; with UO-31 renal, 64.2%; in the test with TK-10 renal, 90.2%; in the test on ACHN renal it was 90.7%. The growth in the test with CAKI-1 renal is 97.9%; in the test with A498 renal, 63.9%; with CCRF-CEM leukemia, 78.2%; with MOLT-4 leukemia, 57.9%; in the test with SR leukemia, 60.3%; in the test on RPMI-8226 leukemia it was 64.9%. In addition, the growth in the test on OVCAR-8 ovarian is 95.6%; in the test on OVCAR-5 ovarian, 92.8%; with OVCAR-4 ovarian, 81.1%; with SK-OV-3 ovarian, 72.9%; with IGROV1 ovarian, 86.8%; in the test on OVCAR-3 ovarian it was 92%. For the same compound, the growth in the test on HS 578T breast was 76.3%; with NCI/ADR-RES ovarian, 90.5%.

On to `CCC(=C(c1ccc(OCCN(CC)CC)cc1)c1ccc(OCCN(CC)CC)cc1)c1ccc(Cl)cc1`, for which the growth with SK-MEL-2 melanoma is -44.9% (active); in the test with EKVX NSCLC, 77.1%; with SN12C renal, -77% (active); with UO-31 renal it was -81.2% (active); with TK-10 renal, -79.3% (active); in the test with ACHN renal it was -90.2% (active). The growth was -89.4% (active) in the test on CAKI-1 renal; 43.3% in the test on A498 renal; -65.3% (active) in the test on CCRF-CEM leukemia; -60.1% (active) with MOLT-4 leukemia; -39.7% (active) with SR leukemia; -48.5% (active) with RPMI-8226 leukemia. The growth with OVCAR-8 ovarian is -49.8% (active); with OVCAR-5 ovarian it was -52.8% (active); in the test on OVCAR-4 ovarian, -38.9% (active); with SK-OV-3 ovarian it was 55.4%; in the test with IGROV1 ovarian it was -78.6% (active); in the test on OVCAR-3 ovarian, -72.2% (active). For the same compound, the figures for the growth in the test on HS 578T breast and in the test on NCI/ADR-RES ovarian were -44.3% (active) and -33.1% (active), respectively.
